Measured values from PubChem BioAssay AID1777 (Sanford-Burnham Center for Chemical Genomics, 2009).
Out of some 280,000 compounds screened, about 50 (0.02%) were called active. This is one part of a sample in which actives are shown more often than they occur. Potency and affinity values are given separately. Unmarked numbers belong to inactive results. Rule as the data show it: active = activation above about 50% (passing the limit was not always enough); inactive = the rest.

Target: Kappa-type opioid receptor (Homo sapiens) (UniProt P41145)
Assay: KOR agonists, beta-arrestin recruitment, primary screen, cell-based, luminescence, uHTS (AID 1777)
Conditions: at 10 µM, active compounds read high

Chain of Kappa-type opioid receptor (Homo sapiens) (P41145 whole entry, looked up): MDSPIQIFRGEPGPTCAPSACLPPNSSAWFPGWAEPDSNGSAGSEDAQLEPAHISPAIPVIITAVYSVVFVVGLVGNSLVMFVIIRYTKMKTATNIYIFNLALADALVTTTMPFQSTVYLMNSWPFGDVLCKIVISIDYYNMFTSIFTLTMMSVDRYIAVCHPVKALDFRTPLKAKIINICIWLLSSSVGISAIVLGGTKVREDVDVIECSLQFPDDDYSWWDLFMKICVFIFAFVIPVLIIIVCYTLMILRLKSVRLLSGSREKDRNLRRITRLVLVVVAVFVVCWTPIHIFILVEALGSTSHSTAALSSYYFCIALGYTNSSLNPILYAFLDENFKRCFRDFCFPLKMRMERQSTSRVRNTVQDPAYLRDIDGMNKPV

Question: For `COc1ccc(N=C2SCC(=O)N2CCc2ccc(OC)c(OC)c2)cc1`, which activation is on record?
Answer: 23.1%

Question: For `Cc1ccc(N2CC(C(=O)N3CCCCCC3)CC2=O)cc1` (stereo unspecified), which activation is on record?
Answer: 1.5%

Question: For `Cc1cccc(C(C)C)c1NC(=O)c1ccc(COc2ccc3c(C)cc(=O)oc3c2)cc1`, which activation is on record?
Answer: 3.9%

Question: Which activation does the source give for `CC(=O)Nc1ccc(NC(=O)C(C)Sc2n[nH]c(=O)n2Cc2ccccc2)cc1` (stereo unspecified) here?
Answer: -2.2%

Question: `O=C(Cc1cccs1)N(Cc1cccs1)C1(C(=O)NC2CCCC2)CCCCC1` was tested. Which activation did it give?
Answer: -2.8%

Question: `O=C(CSc1nnc(-c2ccccn2)n1Cc1ccco1)c1ccc(Cl)cc1` was tested. Which activation did it give?
Answer: 81.9%

Question: Which activation does the source give for `Clc1ccc(CSc2nnc(-c3cccnc3)n2Cc2ccco2)c(Cl)c1` here?
Answer: -2.8%

Question: With `Cn1c2ccccc2c(=O)c2ccc(C#CC3(N)CCCCC3)cc21` as the compound, how does the activation read?
Answer: -3.1%

Question: Which activation does the source give for `CCCCN(Cc1cc2cc(OC)ccc2[nH]c1=O)C(=O)c1ccccn1` here?
Answer: 40.3%

Question: `C=CCSc1nc(C)c(CCC(C)C)c(=O)[nH]1` was tested. Which activation did it give?
Answer: -2.2%

Question: For `CCC(C)(C(=O)NC1CCCC1)N(Cc1cccs1)C(=O)Cc1cccs1` (stereo unspecified), which activation is on record?
Answer: -0.9%

Question: How did the activation turn out when `CCOC(=O)N1CCC(N(CCOC)C(=O)Nc2ccc(Cl)c(Cl)c2)CC1` was run?
Answer: -4.1%

Question: `Cn1c(=O)c(=O)n(C)c2cc(S(=O)(=O)N3CCCC3C(=O)NCc3cccs3)ccc21` (stereo unspecified) was tested. Which activation did it give?
Answer: 1%

Question: `CCCC(=O)NC(c1ccc(Cl)cc1Cl)c1ccc2cccnc2c1O` (stereo unspecified) was tested. Which activation did it give?
Answer: -5.3%

Question: For `COc1ccc(-c2ccc(C#N)c(SCC(=O)Nc3sc4c(c3C#N)CCC4)n2)cc1`, which activation is on record?
Answer: -2.3%

Question: For `Cc1cccc(N2CCN(C(=O)C(Cc3ccccc3)n3cccc3)CC2)c1C` (stereo unspecified), which activation is on record?
Answer: 81%

Question: For `Nc1ccc2nc(SCC(=O)c3ccccc3)sc2c1`, which activation is on record?
Answer: -1.7%

Question: How did the activation turn out when `O=C(c1ccc(Cl)cc1)N(Cc1ccccc1F)N1C(=O)CCCC1=O` was run?
Answer: -0.9%

Question: Which activation does the source give for `O=C(CSc1nc2ccc([N+](=O)[O-])cc2s1)c1ccc2ccccc2c1` here?
Answer: 57.8% (active)

Question: For `O=C(c1ccc(=O)[nH]c1)N(Cc1cccs1)C1(C(=O)NC2CCCC2)CCCCC1`, which activation is on record?
Answer: 5.3%

Question: For `COc1ccc(S(=O)(=O)N2CCCC(C(=O)NC3CCCC3)C2)cc1OC` (stereo unspecified), which activation is on record?
Answer: -2.8%

Question: For `CCN(CC)CCNc1nc(C(F)(F)F)nc2c1nnn2Cc1ccccc1`, which activation is on record?
Answer: -3.1%

Question: `O=C(CSc1nnc(-c2ccccn2)n1Cc1ccco1)c1ccccc1` was tested. Which activation did it give?
Answer: 15.7%

Question: For `COc1ccc([N+](=O)[O-])cc1NC(=O)COC(=O)c1ccccc1C(=O)c1ccccc1`, which activation is on record?
Answer: -5.5%

Question: `COc1ccc(S(=O)(=O)Nc2ccccc2C(=O)Nc2nc(-c3ccc(F)cc3)cs2)cc1OC` was tested. Which activation did it give?
Answer: 15.1%

Question: `O=C(NCc1cnc2ccccn12)C1CCC(=O)N(Cc2ccccc2F)C1` (stereo unspecified) was tested. Which activation did it give?
Answer: -0.5%
